Hits are enriched below; roughly 0.54% of the tested compounds scored in any of these assays.
TcdB inh: blocks C. difficile toxin B glycohydrolase activity; hit rate 0.24% among 350,000; inhibition, % at 9.99 µM; TcdB glycohydrolase enzymatic assay, plate reader; AID 652162; in the data active = inhibition above about 10%
Vc quorum ag: induces V. cholerae light production without autoinducers; activation, % at 18.7 µM; hit rate 0.16% among 350,000; V. cholerae BH1578 lux reporter, luminescence, 6 h; AID 588436; in the data active = activation mostly above about 9.7%, no sharp cut-off; inconclusive = no clear call, values can overlap the other calls; inactive = mostly below about 3.7%
BioA inh: blocks M. tuberculosis BioA enzyme activity; purified M. tuberculosis BioA enzyme, plate reader; hit rate 0.096% among 360,000; AID 602481; inhibition, % at 9.99 µM; in the data active = inhibition above about 40%; inconclusive = no clear call, values can overlap the other calls
FadD28 binding: M. tuberculosis FadD28 bisubstrate binding inhibition. hit rate 0.22% among 360,000. FadD28 bisubstrate probe binding, fluorescence polarization. inhibition, % at 12.5 µM; in the data active = inhibition above about 8.5%, passing the limit was not always enough; inconclusive = no clear call, values can overlap the other calls
Starred values were filed as active, the others as inactive; i = inactive; ? = inconclusive; nt = no result shown.

SMILES | TcdB inh | Vc quorum ag | BioA inh | FadD28 binding
CC(C)(C)c1ccc(C(=O)Nc2sc3c(c2C(=O)O)CCC3)cc1 | 3.9 | -0.1 | nt | 14.1*
OCC[C@H]1C[C@H](O)[C@@H](O)[C@@]2(Cc3ccccc3CO2)O1 | 14.3* | 0.5 | -0.3 | 0.6
Cc1cccc(NC(=O)CN2C(=O)S/C(=C\c3cc(C)n(C)c3C)C2=O)c1 | 0.4 | -0.2 | 7.6 | 33.6*
COc1ccc(CNC(=O)COc2ccc(OC)cc2)cc1 | 1.0 | i | -0.3 | 21.9*
O=S(=O)(O)c1cc(Cl)cc(N=Nc2ccc(O)cc2O)c1O | 0.4 | 0.1 | nt | 34.4*
CC(C)C(=O)Nc1ccc2c(c1)C(=O)N(C)[C@@H]1CC[C@@H](CC(=O)NCc3ccccc3F)O[C@H]1CO2 | nt | nt | 8.9 | nt
COCCCNC(=O)C1CCN(S(=O)(=O)c2c(C)noc2/C=C\c2ccc(OC)cc2)CC1 | nt | -0.3 | -0.5 | -0.7
COc1ccc(C2CC(=O)Oc3c(C(C)C)ccc(C)c32)cc1 (configuration not stated) | 1.1 | -0.4 | 0.5 | 8.8*
CCC(=O)N1CCC2(CC1)CN(C(=O)c1cnccn1)[C@H](CO)c1c2c2ccc(OC)cc2n1C | -2.3 | nt | nt | nt
O=C(O)c1ccccc1NC(c1ccccc1)c1ccc(Cl)cc1 (configuration not stated) | -0.7 | 0.5 | nt | 11.7*
COc1ccc(CNC(=S)Nc2ccc(OC)cc2)cc1 | nt | -0.1 | nt | -0.5
COc1ccc2nccc(/C=C/c3ccnc4ccc(OC)cc34)c2c1 | 12.9* | i | 2.3 | -2.6
COc1ccc(-c2ccc3c(c2)[C@@H]2[C@@H](CCN2C(=O)CN2CCOCC2)[C@H](CO)N3)cc1 | 12.3* | nt | 0.6 | nt
CCCn1nc([N+](=O)[O-])c(C(C#N)c2nc3ccccc3s2)c(Cl)c1=O (configuration not stated) | nt | i | 8.4 | 25.7*
CN(C)CC(=O)N[C@@H]1CC[C@@H](CC(=O)O)O[C@H]1CO | -1.5 | nt | nt | nt
Cc1nc(S(=O)(=O)N(C)Cc2ccccc2)c(C#N)c(C)c1Cl | 64.2* | 3.3 | -0.4 | -3.3
COc1cc(/C=C/C(=O)OCC(=O)NCc2ccco2)ccc1O | 14.5* | -4.2 | -1.0 | -1.5
CC1Cc2nc(SCC(=O)N3CCN(c4ccccc4)CC3)n(C)c(=O)c2S1 (configuration not stated) | 3.0 | -1.6 | 22.8 | -0.3
CC(=O)Nc1ccc(N=C(C2=C(O)c3ccccc3C2=O)c2ccccc2)cc1 | 1.7 | -0.2 | nt | 13.6*
O=[N+]([O-])c1ccc(N=Nc2ccc(O)cc2O)cc1 | nt | -0.3 | -0.3 | -3.4
CCCCOC(=O)CNc1n[nH]c(=S)[nH]c1=O | nt | 3.2 | -3.5 | -1.0
C[C@H](CO)N1C[C@H](C)[C@@H](CN(C)S(=O)(=O)c2ccc(Cl)cc2)Oc2ccc(NC(=O)C3CCCCC3)cc2CC1=O | -0.9 | nt | 18.9 | nt
CC(=O)N[C@H]1[C@H](O/N=[N+](\[O-])N2CCCC2)OC(CO)[C@@H](O)[C@@H]1O (some centres not stated) | 0.2 | nt | -1.6 | nt
O=[N+]([O-])c1cc(Cl)cc(/C=N/NC(=S)Nc2ccc(S(=O)(=O)N3CCOCC3)cc2)c1O | 1.7 | -2.4 | 5.4 | 18.3*
COc1cccc(CN2CC3(CN(C(=O)Nc4c(C)noc4C)C3)c3c([nH]c4cc(OC)ccc34)[C@H]2CO)c1 | 0.0 | nt | nt | nt
SMILES | TcdB inh | Vc quorum ag | BioA inh | FadD28 binding
COc1cc(Cl)cc(C(c2c(C(=O)O)[nH]c3ccccc23)c2c(C(=O)O)[nH]c3ccccc23)c1O | -1.0 | -0.1 | 0.0 | 32.9*
CCc1cccc2c(C(=O)CN3C(=O)NC4(CCc5ccccc54)C3=O)c[nH]c12 (configuration not stated) | 0.4 | -0.3 | -0.1 | 33.1*
O=C(C[C@@H]1C=C[C@H](NC(=O)Cc2cccnc2)[C@@H](CO)O1)Nc1ccccc1 | 1.0 | nt | -1.5 | nt
CSc1nsc2nc(=O)c(/C=C3\C=Nc4ccccc43)c(N)n12 | -1.4 | -0.7 | -1.0 | 14.3*
Cc1ccc(NS(=O)(=O)c2ccc(C)c(NC(=S)NCCN3CCOCC3)c2)c(C)c1 | 16.5* | i | -0.3 | 0.4
CS(=O)(=O)N1CCc2cc(C(=O)Nc3ccc(O)cc3)ccc21 | 25.1* | i | 0.4 | 0.0
Cc1ccc(/C=C2\SC(=S)N(Cc3ccccc3)C2=O)o1 | nt | -0.3 | -3.0 | -0.9
COc1ccc(-c2ccc3c(c2)[C@H]2[C@H](CCN2C(=O)CN2CCOCC2)[C@H](CO)N3)cc1 | -3.0 | nt | 0.1 | nt
COc1cc(/C=N/NC(=O)c2nnn(-c3nonc3N)c2C(C)C)ccc1O | 13.1* | -0.3 | 3.3 | -1.1
CC(C)N=C(NC#N)SCc1ccc(Br)cc1 | nt | 30.1* | -4.0 | -0.9
COc1ccc(CCN(C)C/C=C/c2ccccc2[N+](=O)[O-])cc1OC | -4.7 | -1.8 | 1.7 | -2.9
O=C(Nc1ccc(F)cc1)N1C[C@@H]2[C@H](c3ccccc31)[C@H](CO)N2C(=O)Cc1ccncc1 | -6.5 | nt | -8.6 | nt
CO[C@@]12[C@@H]3N[C@@H]3CN1C1=C(C(=O)C(N)=C(C)C1=O)[C@@H]2COC(N)=O | 1.4 | i | nt | -1.4
CC(=O)N[C@@H]1C[C@@H]2O[C@@H](CO)CC[C@@H]2O[C@@H]1CCc1ccc(-c2ccc(F)cc2)cc1 | 0.2 | nt | nt | nt
CO[C@H]1CN(C)C(=O)c2ccc(NS(=O)(=O)c3ccccc3)cc2OC[C@H](C)N(C)C[C@H]1C | nt | nt | -1.2 | nt
COc1ccc(NC(=O)N(C)C[C@@H]2Oc3ccc(NS(=O)(=O)c4cccs4)cc3C(=O)N([C@@H](C)CO)C[C@@H]2C)cc1 | -0.4 | nt | -0.2 | nt
COc1ccc(NC(=O)C2CC(=O)N(c3ccccc3F)C2)cc1S(=O)(=O)N1CCCCC1 (configuration not stated) | 13.0* | 0.1 | 3.6 | -0.9
CCC(=O)Nc1ccc2c(c1)C(=O)N(C)[C@@H]1CC[C@H](CC(=O)NCc3ccccc3Cl)O[C@H]1CO2 | 0.1 | nt | -5.5 | nt
O=C(O)c1cccnc1SCc1ccccc1Cl | 11.2* | 0.3 | -1.4 | -3.3
COc1cccc(C(=O)Nc2ccc3c(c2)OC[C@@H](C)N(C(=O)C2CCOCC2)C[C@@H](C)[C@H](OC)CN(C)C3=O)c1 | 0.7 | nt | 1.6 | nt
COc1cccc(C(=O)OCCN2C(=O)c3ccccc3C2=O)c1OC | nt | i | 0.4 | -0.3
Cc1ccc(N2C(=O)c3ccccc3C2=O)cc1 | -3.5 | -0.4 | -1.5 | -1.9
CO[C@@H]1CN(C)C(=O)c2cc(NS(=O)(=O)CC(F)(F)F)ccc2OC[C@@H](C)N(CC2CCCCC2)C[C@@H]1C | nt | nt | -1.5 | nt
CCN(Cc1ccccc1)C(=O)CN1C(=O)c2ccccc2C1=O | -1.9 | i | -0.6 | -0.6
Cc1ccc(S(=O)(=O)N(C)C[C@H]2Oc3c(NC(=O)NC4CCCCC4)cccc3C(=O)N([C@@H](C)CO)C[C@@H]2C)cc1 | 0.6 | nt | 2.7 | nt
